Measurements: PubChem BioAssay

These molecules were tested against Concanavalin-A (Canavalia ensiformis) (UniProt P02866) (assay: ConA small-molecule binders, primary screen, artefact control for SMM control protein annotation, biochemical, small-molecule microarray, Alexa647 label, 635 nm (AID 1127;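 also: z combines 667 nm emission intensity with signal-to-noise across three replicate slides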)). Conditions: ConA-A647 binding fluorescence, higher = more signal.
Sequence of Concanavalin-A (Canavalia ensiformis) (P02866 whole entry, looked up): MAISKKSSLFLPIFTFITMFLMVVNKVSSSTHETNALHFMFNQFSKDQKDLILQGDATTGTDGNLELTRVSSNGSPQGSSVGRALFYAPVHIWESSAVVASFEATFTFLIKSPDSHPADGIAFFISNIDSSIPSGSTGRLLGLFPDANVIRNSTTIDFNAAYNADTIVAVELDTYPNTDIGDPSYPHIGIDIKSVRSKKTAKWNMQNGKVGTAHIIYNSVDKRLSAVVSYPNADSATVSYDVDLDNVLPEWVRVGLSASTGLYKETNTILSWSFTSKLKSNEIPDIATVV

Row | SMILES | composite z-score
1 | C[C@@H]1ON(c2ccccc2)[C@H](c2ccccc2)[C@H]1C(=O)N1C(=O)OC[C@H]1Cc1ccccc1 | 0.603
2 | COCCCNC(=O)[C@@H]1c2ccccc2C(=O)N(c2ccc(C)cn2)[C@H]1c1ccc(CO)cc1 | -0.482
3 | CC(=O)NCCCC[C@@H]1NC(=O)[C@H]2C[C@@H](C(=O)NCCCCCN)[C@@H](c3cccc(OCCO)c3)N2C1=O | 1.2
4 | C=CCOC(=O)[C@@H]1[C@H]2C(=O)O[C@H](c3ccccc3)[C@H](c3ccccc3)N2[C@H](c2ccc(OCCOC(=O)[C@H]3C[C@H]4C(=O)N[C@@H](Cc5ccccc5)C(=O)N4[C@H]3c3cccc(OCCO)c3)cc2)[C@@]12C(=O)Nc1ccc(I)cc12 | 1.11
5 | O=C(Nc1cc(Br)ccc1C(=O)NCc1cccc(O)c1)c1ccccc1 | 1.18
6 | CC(C)CCC[C@@H](C)[C@H]1CC[C@@]2(C)C3=C(CC[C@]12C)[C@@]1(C)CC[C@H](OC(=O)C(C)(C)C)C(C)(C)C1CC3 (some centres not stated) | 0.632
7 | COC(=O)[C@@]1(Cc2ccccc2)[C@H]2c3cc(C(=O)N(C)C)n(Cc4ccc(O)c(OC)c4)c3C[C@H]2CN1C(=O)c1ccccc1 | 1.1
8 | CC(C)C[C@H]1NC(=O)[C@H](C)NC(=O)[C@@]23C(=O)N[C@@H](Cc4ccccc4)C2[C@H](C)[C@@]2(C)O[C@H]2C3/C=C/C/C=C\CNC1=O (some centres not stated) | -0.565
9 | NCCCCCCNC(=O)[C@H]1C[C@H]2C(=O)N3CCC[C@H]3C(=O)N2[C@H]1c1ccc(O)cc1 | 0.998
10 | COC(=O)C(CC#Cc1ccc2c(c1)[C@]1(C(=O)N2)[C@H](c2ccc(OCCO)cc2)N2[C@H](c3ccccc3)[C@H](c3ccccc3)OC(=O)[C@H]2[C@@H]1C(=O)O)C(=O)OC | 1.15
11 | O=C1O[C@H](c2ccccc2)[C@H](c2ccccc2)N2[C@H]1[C@@H](C(=O)N1CCN(c3ncccn3)CC1)[C@]1(C(=O)Nc3ccc(C#CCCO)cc31)[C@H]2c1ccc(OCCO)cc1 | 1.11
12 | NC(=O)NCC#Cc1ccc2c(c1)[C@]1(C(=O)N2)[C@H](c2ccc(OCCO)cc2)N2[C@H](c3ccccc3)[C@H](c3ccccc3)OC(=O)[C@H]2[C@@H]1C(=O)N1CCCCCCC1 | 1.14
13 | CN(C)C(=O)[C@@]1(CCS(=O)(=O)c2ccccc2)N=C(c2ccc(OCCCO)cc2)O[C@H]1c1ccccc1CN=[N+]=[N-] | 1.08
14 | COc1ccc(CCNC(=O)[C@@H]2c3ccccc3C(=O)N(Cc3ccccc3C(F)(F)F)[C@H]2c2ccc(CO)cc2)cc1 | -0.272
15 | O=C1O[C@H](c2ccccc2)[C@H](c2ccccc2)N2[C@H]1[C@@H](C(=O)NC[C@H](O)c1ccccc1)[C@]1(C(=O)Nc3ccccc31)[C@H]2c1ccccc1OCCO | 1.02
16 | C=C(CCCC)/C(=C/C[C@H](OC(=O)c1ccncc1)c1ccc(CO)o1)c1cc(C(=O)OC)ccc1OC | 1.02
17 | CCCCCCCCCCC(O)C1C=CC2C(=O)NC(=O)C2N1Nc1ccccn1 (configuration not stated) | 0.709
18 | COC(=O)[C@@]1(Cc2ccc(OC)cc2)[C@H]2c3cc(C(=O)N4CCCC4)n(Cc4ccc(C)o4)c3C[C@H]2CN1C(=O)c1ccccc1 | 0.88
19 | C=C(/C(=C/C[C@@H](OC(=O)c1ccncc1)c1cccc(OCCO)c1)c1cc(C(=O)OC)ccc1OC)C(C)C | 0.996
20 | CCOC(=O)C[C@H]1[C@H](OC(=O)Cc2ccc3c(c2)OCO3)[C@@H](NC(=O)c2ccccc2)c2cc(OCCCO)ccc2N1C(=O)c1ccccc1 | 0.374
21 | CCCC=C(CCC)[C@@H](NS(=O)(=O)c1ccccc1)c1ccc(C(F)(F)F)cc1 | 1.09
22 | C=C[C@H](C)[C@H](OC(=O)Nc1ccc(SC)cc1)c1ccc(O)c2ccccc12 | -0.252
23 | CC1(C)[C@@H]2CC(C(O)C3C=CC4C(=O)N(c5ccccc5)C(=O)C4N3Nc3ccccc3F)=C[C@@H]1C2 (some centres not stated) | 1.09
24 | COC(=O)c1ccc(OC)c(/C=C\CC(CCc2ccccc2)OC(=O)c2ccncc2)c1 (configuration not stated) | -0.363
25 | O=C1C2C=CC(C(O)c3ccc(Br)cc3)N(Nc3ccccc3)C2C(=O)N1c1ccccc1 (configuration not stated) | 0.722
26 | COCCOC(=O)N1C(=O)[C@@]2(c3cc(C#Cc4ccc(OC)cc4)ccc31)[C@H](C(=O)N1CCc3cc(OC)c(OC)cc3C1)[C@H]1C(=O)O[C@H](c3ccccc3)[C@H](c3ccccc3)N1[C@@H]2c1ccc(OCCO)cc1 | 1.09
27 | C=CCC(OC(C)=O)[C@@H]1[C@@H](N(Cc2ccc(-c3cccc(C(F)(F)F)c3)o2)C(=O)c2cccc3ccccc23)c2cc(OCCCO)ccc2N1C(=O)c1ccc(-c2ccccc2)cc1 (some centres not stated) | -0.402
